We go through ten molecules from PubChem BioAssay.

SMILES strings stand for the structures. Several values for one entry are separate records, joined by “and”; a condition that tells them apart may be missing. Equal entries are not always repeated. Records with an inconclusive call do not appear. Activity calls are given as the source filed them.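 The calls were made as follows, unless noted: active = normalized viability below 100% at a tested concentration; inactive = the rest.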

Test [1] in a line: growth inhibition of DIPG glioma cells, dose response, cell-based, SU-DIPG-XVII, MIPE5.0, CellTiter-Glo, qHTS (AID 1347060; cut-off not given, nearly all actives have AC50 up to about 26 µM;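 as to AC50: cells exposed to compound for 48 hours before viability readout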). The following applies: SU-DIPG-XVII viability, CellTiter-Glo ATP luminescence.
Test [2] can be described thus: growth inhibition of DIPG glioma cells, dose response, cell-based, SU-DIPG-XIII, MIPE4.0, CellTiter-Glo, qHTS (AID 1347061; cut-off not given, nearly all actives have AC50 up to about 37 µM;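 also: cells exposed to compound for 48 hours before readout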). The following applies: SU-DIPG-XIII viability, CellTiter-Glo ATP luminescence.
A short description of test [3]: growth inhibition of DIPG glioma cells, dose response, cell-based, SU-DIPG-IV, MIPE4.0, CellTiter-Glo, qHTS (AID 1347063; cut-off not given, nearly all actives have AC50 up to about 30 µM;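 also: compound exposure lasted 48 hours before the viability readout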). The following applies: SU-DIPG-IV viability, CellTiter-Glo ATP luminescence.
Test [4] in a line: growth inhibition of DIPG glioma cells, dose response, cell-based, SU-DIPG-XIII, MIPE5.0, CellTiter-Glo, qHTS (AID 1347064; cut-off not given, nearly all actives have AC50 up to about 23 µM;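 as to AC50: cells exposed to compound for 48 hours before the viability read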). The following applies: SU-DIPG-XIII viability, CellTiter-Glo ATP luminescence.
A short description of test [5]: viability loss in pontine glioma line – cell-based, SU-DIPG-XXV, MIPE5.0, CellTiter-Glo, qHTS, dose response (AID 1347065; cut-off not given, nearly all actives have AC50 up to about 26 µM;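 also: cells exposed to compound for 48 hours before ATP readout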). The following applies: CellTiter-Glo ATP luminescence.
Test [6] in a line: SU-DIPG-VI glioma cell viability, MIPE4.0 library, CellTiter-Glo luminescence, qHTS (AID 1347066; cut-off not given, nearly all actives have AC50 up to about 30 µM;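 also: cells exposed to compound for 48 hours before readout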). The following applies: CellTiter-Glo ATP luminescence.
Test [7] is described as follows: JHH-DIPG-1 glioma cell viability, MIPE5.0 library, CellTiter-Glo luminescence, qHTS (AID 1347067; cut-off not given, nearly all actives have AC50 up to about 26 µM;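 also: cells exposed to compound for 48 hours before readout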). The following applies: JHH-DIPG-1 glioma viability, CellTiter-Glo ATP luminescence.
Test [8] can be described thus: SU-DIPG-XXV glioma cell viability, MIPE5.0 library, qHTS (AID 1347068; cut-off not given, nearly all actives have IC50 up to about 30 µM).
Test [9] is described as follows: sensitizers of A549 cells to miR-34 induction, primary screen, imaging, A549 dox-inducible miR-34, nuclei and caspase counts (AID 1347080;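 active = compounds whose cell count with miR-34 switched on is under 0.7 times the count with it off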). The following applies: A549 miR-34 inducible, Hoechst nuclei count, 48 h.
The nature of test [10]: survival rescue of mitochondrial mutant cells in low glucose, primary screen, MELAS cybrids, Rieske KO mouse fibroblasts, CellTiter-Glo (AID 1508586;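 active = mean z-score across replicates of 1.96 or higher in either the MELAS or the Rieske mutant cell line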;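 also: z relative to plate mean and SD of compound and empty wells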).
Test [11] can be described thus: ovarian cancer cell viability with rucaparib, profiling panel, oncology-focused library, rucaparib conditional (AID 1508598). The following applies: patient-derived ovarian cancer cells, CellTiter-Glo viability, 144 h, stronger effect = lower value.
Test [12] is described as follows: modifiers of HSF1 nuclear foci, imaging, Selleck Cancer Library (AID 1347162; in the data active = plate-normalised HSF1 focus index below about 0.46). The following applies: human cells, at 10 µM; SSMD: measured here: HSF1 foci SSMD mean; cell count: measured here: cell number; plate-normalised HSF1 focus index: stronger effect = lower value.
[13] abbreviates: stronger effect = lower value, cell number ratio, induced over uninduced.
Setting [14] is: measured here: relative caspase fold change +Dox/-Dox.
Setting [15] is: measured here: total cells with miR-34 induction, stronger effect = lower value.
[16] abbreviates: measured here: total cells without miR-34 induction.
[17] abbreviates: MELAS cybrid survival, CellTiter-Glo 48 h, stronger effect = higher value.
[18] abbreviates: Rieske KO mouse fibroblast survival, CellTiter-Glo 72 h.

Turning to `Cc1nc(NC(=O)N2CCC[C@H]2C(N)=O)sc1-c1ccnc(C(C)(C)C(F)(F)F)c1`, the AC50 in [1] is 5.9 µM (active); in test [2], 1.87 µM (active); in test [3] it was 1.05 µM (active); in [4] it was 4.68 µM (active); in test [5], 3.32 µM (active); in [6], 1.66 µM (active).
Consider `O=S(=O)(O)CCSSCCS(=O)(=O)O`, for which the result in [1], in test [2], in test [4], in test [5], in test [6] and in [7] was inactive. Further, in test [8], the molecule was classed as inactive. In addition, the fold change in test [9] (setting [13]) is 0.942 (inactive) and 0.926 (inactive); in test [9] (setting [14]) it was 0.692 and 0.976. Also, the cell count in [9] (setting [15]) is 8910 and 7810; in [9] (setting [16]) it was 9460 and 8440. In addition, the z-score in test [10] (setting [17]) is -0.449 (inactive); in test [10] (setting [18]), 0.587. Besides, the viability was 98.2% (active) in test [11] (at 0.000305 µM, OCI-C5x cells, with rucaparib 10 µM, 100% = cells with rucaparib alone); 108% (inactive) in test [11] (at 0.000305 µM, OCI-C5x cells, without rucaparib); 105% (inactive) in [11] (at 0.000305 µM, OCI-P5x cells, with rucaparib 20 µM, 100% = cells with rucaparib alone); 108% (inactive) in test [11] (at 0.000305 µM, OCI-P5x cells, without rucaparib); 106% (inactive) in test [11] (at 0.00122 µM, OCI-C5x cells, with rucaparib 10 µM, 100% = cells with rucaparib alone); 106% (inactive) in test [11] (at 0.00122 µM, OCI-C5x cells, without rucaparib). Also, the viability is 105% (inactive) in test [11] (at 0.00122 µM, OCI-P5x cells, with rucaparib 20 µM, 100% = cells with rucaparib alone); 103% (inactive) in test [11] (at 0.00122 µM, OCI-P5x cells, without rucaparib); 102% (inactive) in test [11] (at 0.00488 µM, OCI-C5x cells, with rucaparib 10 µM, 100% = cells with rucaparib alone); 103% (inactive) in test [11] (at 0.00488 µM, OCI-C5x cells, without rucaparib); 101% (inactive) in test [11] (at 0.00488 µM, OCI-P5x cells, with rucaparib 20 µM, 100% = cells with rucaparib alone); 100% (inactive) in test [11] (at 0.00488 µM, OCI-P5x cells, without rucaparib). The viability in test [11] (at 0.0195 µM, OCI-C5x cells, with rucaparib 10 µM, 100% = cells with rucaparib alone) is 100% (inactive); in test [11] (at 0.0195 µM, OCI-C5x cells, without rucaparib), 107% (inactive); in test [11] (at 0.0195 µM, OCI-P5x cells, with rucaparib 20 µM, 100% = cells with rucaparib alone) it was 105% (inactive); in [11] (at 0.0195 µM, OCI-P5x cells, without rucaparib), 104% (inactive); in [11] (at 0.0781 µM, OCI-C5x cells, with rucaparib 10 µM, 100% = cells with rucaparib alone), 100% (inactive); in [11] (at 0.0781 µM, OCI-C5x cells, without rucaparib) it was 104% (inactive). The viability in test [11] (at 0.0781 µM, OCI-P5x cells, with rucaparib 20 µM, 100% = cells with rucaparib alone) was 98.4% (active); in test [11] (at 0.0781 µM, OCI-P5x cells, without rucaparib) it was 98.9% (active); in test [11] (at 0.313 µM, OCI-C5x cells, with rucaparib 10 µM, 100% = cells with rucaparib alone), 100% (inactive); in [11] (at 0.313 µM, OCI-C5x cells, without rucaparib), 105% (inactive); in test [11] (at 0.313 µM, OCI-P5x cells, with rucaparib 20 µM, 100% = cells with rucaparib alone), 101% (inactive); in [11] (at 0.313 µM, OCI-P5x cells, without rucaparib) it was 97.9% (active). In addition, the viability in [11] (at 1.25 µM, OCI-C5x cells, with rucaparib 10 µM, 100% = cells with rucaparib alone) is 127% (inactive); in test [11] (at 1.25 µM, OCI-C5x cells, without rucaparib) it was 101% (inactive); in test [11] (at 1.25 µM, OCI-P5x cells, with rucaparib 20 µM, 100% = cells with rucaparib alone), 94.1% (active); in test [11] (at 1.25 µM, OCI-P5x cells, without rucaparib) it was 89.9% (active); in test [11] (at 5 µM, OCI-C5x cells, with rucaparib 10 µM, 100% = cells with rucaparib alone) it was 116% (inactive); in [11] (at 5 µM, OCI-C5x cells, without rucaparib), 101% (inactive). Also, the viability in test [11] (at 5 µM, OCI-P5x cells, with rucaparib 20 µM, 100% = cells with rucaparib alone) is 90.1% (active); in [11] (at 5 µM, OCI-P5x cells, without rucaparib), 88.4% (active).
For the molecule `CCC(=O)N1CCN(c2ccc(-n3c(=O)ccc4cnc5ccc(-c6cnc7ccccc7c6)cc5c43)cc2C(F)(F)F)CC1`, the AC50 was 0.0456 µM (active) in test [1]; 1.32 µM (active) in test [2]; 0.0662 µM (active) in test [3]; 0.162 µM (active) in test [4]; 0.0811 µM (active) in test [5]. The molecule further had an SSMD in test [12] of 1.96. In [12], this molecule showed a cell count of 7220. In addition, in [12], the plate-normalised HSF1 focus index was 1.1 (inactive).
For `O=C(O)Cn1nnc(-c2cc(N3CCC(Oc4cc(F)ccc4Br)CC3)no2)n1`, the result in test [1], in test [2], in test [3], in test [4], in test [6] and in [7] was inactive. Also, in test [8], the outcome was inactive. Also, the fold change is 0.885 (inactive) in [9] (setting [13]) and 0.826 in test [9] (setting [14]). The cell count in [9] (setting [15]) turned out to be 6300; in test [9] (setting [16]), 7120. Besides, the z-score was -0.382 (inactive) in test [10] (setting [17]) and 0.855 in test [10] (setting [18]).
On to `Cc1ccc(S(=O)(=O)Nc2cc(Cl)ccc2C(=O)Nc2nc(-c3ccccc3)cs2)cc1`, for which the AC50 in test [1] was 7.42 µM (active); in test [2], 10.5 µM (active); in test [3] it was 16.6 µM (active); in [5], 8.33 µM (active); in test [6], 5.26 µM (active); in test [7], 1.05 µM (active).
`COc1ccc(-c2oc3c(CC=C(C)C)c(OC4O[C@H](CO)[C@@H](O)[C@H](O)[C@H]4O)cc(O)c3c(=O)c2OC2O[C@@H](C)[C@H](O)[C@@H](O)[C@H]2O)cc1` (some centres undefined): the outcome in [1], in [2], in test [5], in test [7] and in test [8] was inactive. For the same molecule, the AC50 in test [3] and in [6] was 14.8 µM (active) in each case.
As to `C[C@@H](NC(=O)c1ncnc(N)c1Cl)c1ncc(C(=O)Nc2cc(C(F)(F)F)c(Cl)cn2)s1`, the concentration at half-maximal activity (AC50) in [1] is 16.6 µM (active); in test [2] it was 18.7 µM (active); in test [4], 14.8 µM (active); in test [7] it was 5.9 µM (active). Also, the outcome in [6] and in test [8] was inactive.
Take `CCC(=O)NC[C@H](Cc1ccc(OCCc2nc(-c3ccccc3)oc2C)cc1)N/C(C)=C\C(=O)c1ccc(C(F)(F)F)cc1`: the AC50 in test [1] was 16.6 µM (active); in test [3], 8.33 µM (active); in test [5], 13.2 µM (active). In addition, the call in test [2], in test [6] and in test [8] was inactive.
`N#CC1(c2ccc(NC(=O)c3cccnc3NCc3ccncc3)cc2)CCCC1`: the molecule was classed as inactive in test [1], in test [2], in test [4], in [5], in test [6] and in test [7]. Besides, the call in test [8] was inactive. In addition, the fold change was 0.862 (inactive) in test [9] (setting [13]) and 1.08 in [9] (setting [14]). The cell count in test [9] (setting [15]) is 6630; in test [9] (setting [16]) it was 7700. Also, the z-score is -0.704 (inactive) in [10] (setting [17]) and 0.694 in [10] (setting [18]).
For the molecule `C/C=C/C/C=C/CCC(=O)[C@H]1O[C@H]1C(N)=O`, the half-maximal activity concentration (AC50) in [1] was 20.9 µM (active); in test [4], 20.9 µM (active); in test [7], 23.5 µM (active). Besides, the molecule was classed as inactive in test [2] and in [6]. Moreover, the fold change in [9] (setting [13]) is 0.809 (inactive) and 1.05 (inactive); in [9] (setting [14]) it was 2.34 and 1.07. Besides, the cell count was 532 and 6420 in [9] (setting [15]); 658 and 6130 in [9] (setting [16]).
